From PubChem BioAssay
Most compounds without a hit are left out; they make up all but 2.8% or so of the library.
WRN inhibitor: blocks human WRN helicase | WRN helicase unwinding, fluorescent forked duplex, kinetic | Potency, µM (titrated, usually from 114 µM), for the others: at the highest dose activity change, negative = inhibition, most hits filed as inhibitors | Q14191 | 360,000 tested, 0.46% active | AID 651768; further: potency means the concentration at half of the fitted maximal effect; on the % scale 0 is the no-effect control and ±100 the full control effect; nearly all actives have a fitted effect of over 55% in size
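Kinetic red-fluorescence monitoring (525/598 nm) tracks WRN helicase activity after 100 nM fluorophore-quencher forked duplex and 2 mM ATP are added to 20 nM enzyme pretreated 15 min at room temperature with compound.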
Pol kappa inh: blocks human DNA polymerase kappa activity | Q9UBT6 | purified Pol kappa, fluorescent DNA synthesis assay, 10 min | Potency, µM (doses to about 107 µM), for inactives: at the highest dose activity, negative = inhibition, usual class: inhibitors | 400,000 tested, 0.53% active | AID 588579; further: potency means the concentration at half of the fitted maximal effect; on the % scale 0 is the no-effect control and ±100 the full control effect
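10 nM Pol kappa was preincubated with compounds for 15 min at room temperature. Reaction started with 50 nM (final) substrate. Fluorescence read kinetically at 0 and 10 min.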
POLB inh: blocks human DNA polymerase beta activity | Potency, µM (titrated, usually from 114 µM), without a hit: at the top dose activity change, negative = inhibition, actives largely listed as inhibitors | Pol beta primer extension/strand displacement, fluorescence kinetic | 340,000 tested, 1.3% active | AID 485314 | P06746; further: potency means the concentration at half of the fitted maximal effect; on the % scale 0 is the no-effect control and ±100 the full control effect
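Reaction started by 50 nM substrate onto compound-treated Pol beta (10 nM, 15 min preincubation, room temperature); plates read at 0 min and 10 min. Normalized concentration-effect data fitted by four-parameter Hill equation.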
PI5P4K alpha inh: inhibitors of human PI5P4K alpha; PI5P4Kalpha enzyme, ADP-Glo luminescence, 60 min; active compounds read low; P48426; max response, %; 330,000 tested, 1.2% active; active means max response of -50% or lower; inconclusive means between -30% and -50%; inactive means -30% or higher; further: value at the top dose of about 77 µM; on the % scale 0 is the no-effect control and ±100 the full control effect
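Compounds were pin-transferred onto PI5P4Kalpha and substrate in HEPES pH 7.4 buffer with EGTA, CHAPS and 5% DMSO. ATP (5 microM final) started the reaction, which ran 60 minutes at room temperature before ADP-Glo detection.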
Pol iota inh: inhibitors of human DNA polymerase iota | Q9UNA4 | Pol iota fluorescent replication assay, 10 min | Potency, µM (top dose mostly 115 µM), inactives show at the highest dose activity, negative = inhibition, actives largely listed as inhibitors | 390,000 tested, 1% active | AID 588590; further: potency means the concentration at half of the fitted maximal effect
Target sequence (Q9UNA4 whole entry, looked up): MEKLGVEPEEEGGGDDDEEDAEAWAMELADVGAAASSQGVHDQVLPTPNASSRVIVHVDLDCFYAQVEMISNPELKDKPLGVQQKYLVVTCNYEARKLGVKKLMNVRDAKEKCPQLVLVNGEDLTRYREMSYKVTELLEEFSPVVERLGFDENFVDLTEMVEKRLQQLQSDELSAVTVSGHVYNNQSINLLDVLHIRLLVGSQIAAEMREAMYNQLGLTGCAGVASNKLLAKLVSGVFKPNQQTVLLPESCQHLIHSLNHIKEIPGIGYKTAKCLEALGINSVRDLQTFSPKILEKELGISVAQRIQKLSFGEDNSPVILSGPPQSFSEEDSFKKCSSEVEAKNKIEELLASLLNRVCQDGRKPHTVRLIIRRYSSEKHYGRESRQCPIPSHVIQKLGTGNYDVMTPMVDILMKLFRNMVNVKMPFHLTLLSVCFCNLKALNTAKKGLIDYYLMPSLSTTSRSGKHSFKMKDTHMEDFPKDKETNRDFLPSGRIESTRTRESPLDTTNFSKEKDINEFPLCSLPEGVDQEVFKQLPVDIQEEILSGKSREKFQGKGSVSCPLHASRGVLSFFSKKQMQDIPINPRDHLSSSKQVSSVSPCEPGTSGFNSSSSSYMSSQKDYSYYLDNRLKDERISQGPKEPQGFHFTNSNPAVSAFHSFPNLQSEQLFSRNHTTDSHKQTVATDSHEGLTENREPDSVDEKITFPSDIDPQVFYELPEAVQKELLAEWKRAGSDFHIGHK
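Pol iota at 10 nM preincubated 15 min with compounds at room temperature; reaction started with fluorescent substrate, 50 nM final. Fluorescence read kinetically at 0 and 10 min; buffer-only wells as negative control.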
Pol eta inh: inhibitors of human DNA polymerase eta | 390,000 tested, 1.2% active | Potency, µM (doses to about 114 µM), for the others: at the highest dose activity change, negative = inhibition, most hits filed as inhibitors | recombinant Pol eta, fluorescent DNA replication assay | Q9Y253 | AID 588591; further: potency means the concentration at half of the fitted maximal effect; on the % scale 0 is the no-effect control and ±100 the full control effect
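Fluorescent replication assay: 50 nM final substrate added after a 15 min room-temperature compound preincubation with 10 nM enzyme. Signal taken at 0 min and again at 10 min.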
Active calls of the source: *; [ ] = remark or other dose. Unless noted, the call rests on the fitted dose curve; in most records, active means well fitted curve in the direction sought with a large enough effect; inconclusive means small, poorly fitted or top-dose-only effect, or another doubt; inactive means no such curve, though single readings can be large; an effect the other way counts as inactive or inconclusive.

Results for COc1cccc(C(=O)Nc2nnc(S(=O)(=O)N3CCCc4ccccc43)s2)c1 ?
Pol kappa inh: -9%; POLB inh: -18%; Pol iota inh: 41%; Pol eta inh: 50µM*

How did Cc1cccc(N2CCN(C(=O)CCS(=O)(=O)c3ccc(Br)cc3)CC2C)c1 (stereo unspecified) do in these assays?
WRN inhibitor: inconclusive; Pol kappa inh: 89µM*; POLB inh: 25µM*; PI5P4K alpha inh: -19; Pol iota inh: 45µM*; Pol eta inh: inconclusive

Results for CCCC(=NCCc1c(C)[nH]c2ccccc12)C1=C(O)CC(c2ccccc2)CC1=O (stereo unspecified) ?
WRN inhibitor: 0%; Pol kappa inh: -7%; POLB inh: 2%; PI5P4K alpha inh: 10; Pol iota inh: 89µM*; Pol eta inh: -25%

Results for CC(C)c1ccc(Nc2n[nH]c(=S)s2)cc1 ?
WRN inhibitor: -4%; PI5P4K alpha inh: -65*

What do the screens show for `COc1ccc(NC(=O)CN2CCc3ccccc3C2)c([N+](=O)[O-])c1`?
WRN inhibitor: -5%; Pol kappa inh: -5%; POLB inh: 2%; PI5P4K alpha inh: 14; Pol iota inh: 150%; Pol eta inh: -18%

How did CCCCN(C)C(=O)c1ccc2c(c1)N(Cc1cccc(Cl)c1)C(=O)c1ccccc1S2=O (stereo unspecified) do in these assays?
Pol kappa inh: -7%[60.1 µM]; POLB inh: -19%; Pol iota inh: -13%; Pol eta inh: -16%

What do the screens show for `NC(=O)c1ccsc1NC(=O)COC(=O)c1c(F)cccc1Cl`?
WRN inhibitor: 3%; Pol kappa inh: -3%; PI5P4K alpha inh: -1; Pol iota inh: -17%; Pol eta inh: -11%

Results for Oc1ccc(-c2csc(Nc3ncccn3)n2)cc1O ?
WRN inhibitor: inconclusive; Pol kappa inh: -27%; POLB inh: inconclusive; PI5P4K alpha inh: -17; Pol iota inh: 32µM*; Pol eta inh: 1%

Results for Cc1ccc(OCC(=O)N/N=C/C=C/c2ccco2)c(Br)c1 ?
WRN inhibitor: -14%; Pol kappa inh: 79µM*; POLB inh: -23%; PI5P4K alpha inh: inconclusive; Pol iota inh: 50µM*; Pol eta inh: -6%

Results for CCN1C(=O)[C@H]2[C@@H](c3ccc(C(F)(F)F)cc3)N[C@]3(CCCN(Cc4ccc(C)cc4)C3=O)[C@H]2C1=O ?
WRN inhibitor: 6%; PI5P4K alpha inh: 1; Pol eta inh: -11%

How did Cc1cc(C(=O)Nc2ccc(Cl)cc2)c(C)n1-c1ccccc1 do in these assays?
WRN inhibitor: -21%; Pol kappa inh: -10%; POLB inh: 0%; PI5P4K alpha inh: 2; Pol iota inh: 136%; Pol eta inh: -25%

Results for Oc1ccc(/C=N/NC(=S)Nc2cccnc2)cc1O ?
WRN inhibitor: -29%; Pol kappa inh: inconclusive; POLB inh: inconclusive; PI5P4K alpha inh: -6; Pol iota inh: 3.5µM*; Pol eta inh: inconclusive

What do the screens show for `CCSc1nc(-c2ccco2)ccc1C#N`?
WRN inhibitor: -35%; Pol kappa inh: -32%; POLB inh: inconclusive; PI5P4K alpha inh: -73*; Pol iota inh: inconclusive; Pol eta inh: inconclusive

How did Cc1ccc(C(CC(=O)Nc2ccc(C)cc2C)N2Cc3ccccc3C2=O)cc1 (stereo unspecified) do in these assays?
Pol kappa inh: -28%; POLB inh: 8%; Pol iota inh: 6%; Pol eta inh: -10%

What do the screens show for `C=C1C=C(C(F)F)n2ncc(C(=O)NCc3ccc(Cl)cc3Cl)c2N1`?
Pol kappa inh: 6%; Pol iota inh: 17%

Results for COC(=O)C1=C(C)N(CCCC(=O)O)C(=O)NC1c1ccc(OC)cc1 (stereo unspecified) ?
WRN inhibitor: 3%; Pol kappa inh: 8%; PI5P4K alpha inh: -62*; Pol iota inh: 34%; Pol eta inh: -14%

What do the screens show for `COC(=O)[C@@]12CCCCN1[C@H](c1ccc(-c3ccc4c(c3)OCO4)cc1)[C@H]1C(=O)N(C)C(=O)[C@H]12`?
WRN inhibitor: 0%; Pol kappa inh: -16%; PI5P4K alpha inh: 3; Pol iota inh: 26%; Pol eta inh: -23%

How did Cc1ccc(Cn2cnc3c(cnn3C(C)(C)C)c2=O)cc1F do in these assays?
Pol kappa inh: -7%; Pol iota inh: 27%

How did CCN(CC)S(=O)(=O)c1ccc(C(=O)NNC(=O)c2csc(N3CCOCC3)n2)cc1 do in these assays?
WRN inhibitor: -10%; Pol kappa inh: -7%; PI5P4K alpha inh: -13; Pol iota inh: 15%; Pol eta inh: -4%

How did COc1ccc(SCC(CC(C)C)N2CCN(CCc3ccccc3)CCC2=O)cc1 (stereo unspecified) do in these assays?
Pol kappa inh: 3%; Pol iota inh: -17%

What do the screens show for `N=C1C(c2ccccc2)=C(O)CN1NC(=O)c1ccc(Cl)cc1`?
WRN inhibitor: -9%; Pol kappa inh: -10%; POLB inh: 6%; PI5P4K alpha inh: -2; Pol iota inh: 49%; Pol eta inh: -5%

How did CNCC(O)c1cccc(O)c1 (stereo unspecified) do in these assays?
Pol kappa inh: 0%[60.1 µM]

What do the screens show for `COc1ccc(/C=C/C(=O)Nc2ccc3nc4c(c(Nc5ccc(OC)c(OC)c5)c3c2)CCCC4)cc1`?
Pol kappa inh: inconclusive; POLB inh: -12%; Pol iota inh: -23%; Pol eta inh: -13%

Results for Cc1ccc(SCC(=O)OC(C)C(=O)NCc2ccccc2)cc1 (stereo unspecified) ?
WRN inhibitor: 3%; Pol kappa inh: -4%; PI5P4K alpha inh: 9; Pol iota inh: 22%; Pol eta inh: -14%

Results for C=C(CCC(=O)c1ccccc1)C(=O)c1ccccc1 ?
WRN inhibitor: -16%[11.6 µM]; Pol kappa inh: 4%; POLB inh: inconclusive; PI5P4K alpha inh: 0; Pol iota inh: inconclusive; Pol eta inh: 16µM*

What do the screens show for `COc1ccccc1-c1cc2nc(C)cc(C)n2n1`?
WRN inhibitor: -5%; Pol kappa inh: 0%; POLB inh: 89µM*; PI5P4K alpha inh: 0; Pol iota inh: 41%; Pol eta inh: -20%
